This is an account of results in PubChem BioAssay (EPA / NIEHS).

As a reminder, the AC50 is the concentration at which the activity in the assay is half-maximal.

Inconclusive results are not listed. Calls of active or inactive are those of the source. How the source made its calls: active means hit-call score of the fitted dose curve at least 0.9, where 1 is the maximum; inconclusive means response in the unintended direction; inactive means score below 0.9.

Assay [1] addresses human Vascular Endothelial Growth Factor Receptor 1 (VEGFR1), FLT1 (gene 2321) (UniProt P17948). Put plainly: NVS_ENZ_hVEGFR1: NovaScreen (NVS) Enzymatic Assay for human Vascular Endothelial Growth Factor Receptor 1 (VEGFR1) (AID 2283226). A digest of the protocol: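 Cell-free assay of recombinant human VEGFR1 kinase with substrate, measured 1 h after dosing; fluorescence with electrophoretic mobility-shift separation of substrate and product, referenced to DMSO; primary screen at 25 uM in duplicate, actives then run in concentration series.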

Assay [2] addresses sheep Cyclooxygenase-1 (Cox1), PTGS1 (gene 443551) (UniProt P05979). Put plainly: NVS_ENZ_oCOX1: NovaScreen (NVS) Enzymatic Assay for sheep Cyclooxygenase-1 (Cox1) (AID 2283239).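 Further: actives reduce cyclooxygenase activity so potencies are for inhibitors.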 Summed up: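 Absorbance read-out of cyclooxygenase activity in a cell-free preparation from sheep seminal vesicles, taken 0.66 hour after dosing. Initial testing was in duplicate at 25 uM, and confirmatory testing was run in concentration series.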

For assay [3], the target named is rabbit Imidazoline 2 Central (I2C), CKB (gene 100009085) (UniProt P00567). Put plainly: NVS_ENZ_rabI2C: NovaScreen (NVS) Enzymatic Assay for rabbit Imidazoline 2 Central (I2C) (AID 2283228). Summed up: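 Rabbit brain membranes, cell-free; readout by filter-based scintillation counting 1.5 hours after dosing, loss of signal vs DMSO. Initial duplicate test at 25 uM, then concentration-response with 50 uM top concentration.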
rabbit Imidazoline 2 Central (I2C), CKB (gene 100009085), sequence (P00567 whole entry, looked up): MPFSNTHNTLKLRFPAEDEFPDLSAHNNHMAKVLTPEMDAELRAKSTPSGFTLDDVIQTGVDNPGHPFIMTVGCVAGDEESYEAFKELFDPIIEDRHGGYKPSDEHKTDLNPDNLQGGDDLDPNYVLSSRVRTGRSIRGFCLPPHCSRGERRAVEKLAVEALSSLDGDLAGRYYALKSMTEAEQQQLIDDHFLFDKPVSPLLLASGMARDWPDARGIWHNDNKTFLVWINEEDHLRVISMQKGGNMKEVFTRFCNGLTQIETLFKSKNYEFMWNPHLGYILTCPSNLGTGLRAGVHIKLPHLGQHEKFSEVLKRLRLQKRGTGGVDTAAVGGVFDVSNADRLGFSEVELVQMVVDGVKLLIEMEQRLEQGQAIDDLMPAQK

Assay [4] deals with human Vascular Endothelial Growth Factor Receptor 2 (VEGFR2), KDR (gene 3791) (UniProt P35968). Briefly: NVS_ENZ_hVEGFR2: NovaScreen (NVS) Enzymatic Assay for human Vascular Endothelial Growth Factor Receptor 2 (VEGFR2) (AID 2283230). Summed up: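 Cell-free recombinant VEGFR2 kinase, fluorescent substrate with electrophoretic mobility-shift separation; read 1 h after dosing. Screened at 25 uM in duplicate, hits to concentration-response up to 50 uM; loss-of-signal versus DMSO.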
human Vascular Endothelial Growth Factor Receptor 2 (VEGFR2), KDR (gene 3791), sequence (P35968 whole entry, looked up): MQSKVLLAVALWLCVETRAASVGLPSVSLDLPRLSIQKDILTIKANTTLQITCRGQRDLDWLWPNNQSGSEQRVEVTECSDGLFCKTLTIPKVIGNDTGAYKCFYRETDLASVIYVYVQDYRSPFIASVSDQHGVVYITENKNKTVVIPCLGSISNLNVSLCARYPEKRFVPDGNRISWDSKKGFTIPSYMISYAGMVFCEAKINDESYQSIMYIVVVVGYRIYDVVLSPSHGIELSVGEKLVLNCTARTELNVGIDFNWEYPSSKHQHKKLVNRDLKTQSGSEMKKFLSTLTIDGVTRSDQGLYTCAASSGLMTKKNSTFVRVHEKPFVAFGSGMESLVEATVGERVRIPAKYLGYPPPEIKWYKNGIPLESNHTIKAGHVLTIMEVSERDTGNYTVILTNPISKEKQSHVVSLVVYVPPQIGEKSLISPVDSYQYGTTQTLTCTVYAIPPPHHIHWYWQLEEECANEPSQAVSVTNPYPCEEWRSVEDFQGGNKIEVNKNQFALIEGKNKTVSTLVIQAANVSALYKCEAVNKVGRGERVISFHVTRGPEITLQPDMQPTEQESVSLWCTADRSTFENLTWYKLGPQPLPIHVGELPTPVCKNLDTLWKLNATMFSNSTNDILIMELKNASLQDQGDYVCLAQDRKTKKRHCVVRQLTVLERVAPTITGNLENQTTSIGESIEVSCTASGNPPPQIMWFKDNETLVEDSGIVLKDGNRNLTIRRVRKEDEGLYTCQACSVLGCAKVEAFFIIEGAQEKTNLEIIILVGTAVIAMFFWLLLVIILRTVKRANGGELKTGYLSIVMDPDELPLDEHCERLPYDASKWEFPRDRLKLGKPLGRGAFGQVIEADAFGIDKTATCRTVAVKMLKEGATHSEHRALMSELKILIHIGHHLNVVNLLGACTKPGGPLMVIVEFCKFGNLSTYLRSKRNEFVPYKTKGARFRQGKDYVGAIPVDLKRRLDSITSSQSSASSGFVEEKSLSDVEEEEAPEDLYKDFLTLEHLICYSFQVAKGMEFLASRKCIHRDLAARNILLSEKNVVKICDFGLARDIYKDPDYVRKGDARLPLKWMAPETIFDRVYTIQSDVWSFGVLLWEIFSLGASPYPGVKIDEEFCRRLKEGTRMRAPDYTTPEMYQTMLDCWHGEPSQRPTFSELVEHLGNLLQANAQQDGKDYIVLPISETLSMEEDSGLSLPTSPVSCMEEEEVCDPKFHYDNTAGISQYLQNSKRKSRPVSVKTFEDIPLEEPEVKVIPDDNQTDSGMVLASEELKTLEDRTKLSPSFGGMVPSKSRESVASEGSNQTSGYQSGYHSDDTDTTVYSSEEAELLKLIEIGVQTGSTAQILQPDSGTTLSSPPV

Assay [5] deals with sheep Cyclooxygenase-2 (Cox2), PTGS2 (gene 443460) (UniProt P79208). Briefly: NVS_ENZ_oCOX2: NovaScreen (NVS) Enzymatic Assay for sheep Cyclooxygenase-2 (Cox2) (AID 2283231). A digest of the protocol:
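Colorimetric absorbance read-out of COX activity, taken 0.66 hour post-dosing, using native protein from sheep placenta. Single-concentration duplicate screen (25 uM), then singleton concentration-response up to 50 uM for actives.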

Assay [6] concerns the target human Tropomyosin Receptor Kinase A (TRKA), NTRK1 (gene 4914) (UniProt P04629). Briefly: NVS_ENZ_hTrkA: NovaScreen (NVS) Enzymatic Assay for human Tropomyosin Receptor Kinase A (TRKA) (AID 2283224). Summed up: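 Recombinant human TrkA activity read after 1 h by fluorescence with electrophoretic mobility shift separating substrate and product. Primary screen in duplicate at 25 uM; actives were rerun in concentration-response up to 50 uM. Loss of signal versus DMSO.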

In assay [7] the target is human Vascular Endothelial Growth Factor Receptor 3 (VEGFR3), FLT4 (gene 2324) (UniProt P35916). Put plainly: NVS_ENZ_hVEGFR3: NovaScreen (NVS) Enzymatic Assay for human Vascular Endothelial Growth Factor Receptor 3 (VEGFR3) (AID 2283229). Summed up:
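Cell-free recombinant VEGFR3 kinase reaction with fluorescent substrate, read 1 h after dosing by electrophoretic mobility shift separation of substrate and product. Single-concentration duplicate screen at 25 uM, then concentration-response up to 50 uM; loss of activity versus DMSO.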

The target of assay [8] is bovine Dopamine Receptor (DR), Non-selective Binding, DRD1 (gene 281125) (UniProt Q95136). Put plainly: NVS_GPCR_bDR_NonSelective: NovaScreen (NVS) G Protein-Coupled Receptor Assay for bovine Dopamine Receptor (DR), Non-selective Binding (AID 2283241). A digest of the protocol: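 Bovine striatal membranes; radioligand displacement read by filtration and scintillation counting 1 h after dosing, loss of signal vs DMSO. Screened in duplicate at 25 uM, then concentration-response for hits.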
bovine Dopamine Receptor (DR), Non-selective Binding, DRD1 (gene 281125), sequence (Q95136 whole entry, looked up): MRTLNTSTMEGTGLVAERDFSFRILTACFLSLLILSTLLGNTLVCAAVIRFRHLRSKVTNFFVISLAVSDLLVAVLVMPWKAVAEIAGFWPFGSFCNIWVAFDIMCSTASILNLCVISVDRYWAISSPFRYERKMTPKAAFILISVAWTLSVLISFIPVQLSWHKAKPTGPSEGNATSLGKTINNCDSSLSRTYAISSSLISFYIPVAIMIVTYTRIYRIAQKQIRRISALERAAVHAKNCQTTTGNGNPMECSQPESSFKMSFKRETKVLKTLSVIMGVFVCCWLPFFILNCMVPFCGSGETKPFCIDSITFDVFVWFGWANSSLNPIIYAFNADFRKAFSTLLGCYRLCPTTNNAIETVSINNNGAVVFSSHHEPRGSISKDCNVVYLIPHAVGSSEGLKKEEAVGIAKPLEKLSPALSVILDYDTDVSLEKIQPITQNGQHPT

The target in assay [9] is rat Constitutive Nitric Oxide Synthase (CNOS), Nos1 (gene 24598) (UniProt P29476). Briefly: NVS_ENZ_rCNOS: NovaScreen (NVS) Enzymatic Assay for rat Constitutive Nitric Oxide Synthase (CNOS) (AID 2283236). The procedure: NVS_ENZ_rCNOS is a biochemical, single-readout assay that uses extracted gene-proteins from Rat brain membranes in a tissue-based cell-free assay. Measurements were taken 1 hour after chemical dosing in a 96-well plate.NVS_ENZ_rCNOS is one of one assay component(s) measured or calculated from the NVS_ENZ_rCNOS assay. It is designed to make measurements of enzyme activity, a form of enzyme reporter, as detected with scintillation counting signals by Filter-based radiodetection technology.Data from the assay component NVS_ENZ_rCNOS was analyzed into 1 assay endpoint. This assay endpoint, NVS_ENZ_rCNOS, was analyzed in the positive analysis fitting direction relative to DMSO as the negative control and baseline of activity. Using a type of enzyme reporter, loss-of-signal activity can be used to understand changes in the enzymatic activity as they relate to the gene Nos1. Furthermore, this assay endpoint can be referred to as a primary readout, because this assay has produced multiple assay endpoints where this one serves a enzymatic activity function. To generalize the intended target to other relatable targets, this assay endpoint is annotated to the oxidoreductase intended target family, where the subfamily is nitric oxide synthase. […]

In assay [10] the target is Adenosine receptor A1 (Bos taurus) (UniProt P28190). Put plainly: NVS_GPCR_bAdoR_NonSelective: NovaScreen (NVS) G Protein-Coupled Receptor Assay for bovine Adenosine Receptor (AdoR), Non-selective Binding (AID 2283244). Summed up: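 Bovine striatal membranes, radioligand displacement binding, 1 h after dosing, filter-based scintillation counting. Screened in duplicate at 25 uM, then concentration-response up to 50 uM; loss of specific binding relative to DMSO.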
Adenosine receptor A1 (Bos taurus), sequence (P28190 whole entry, looked up): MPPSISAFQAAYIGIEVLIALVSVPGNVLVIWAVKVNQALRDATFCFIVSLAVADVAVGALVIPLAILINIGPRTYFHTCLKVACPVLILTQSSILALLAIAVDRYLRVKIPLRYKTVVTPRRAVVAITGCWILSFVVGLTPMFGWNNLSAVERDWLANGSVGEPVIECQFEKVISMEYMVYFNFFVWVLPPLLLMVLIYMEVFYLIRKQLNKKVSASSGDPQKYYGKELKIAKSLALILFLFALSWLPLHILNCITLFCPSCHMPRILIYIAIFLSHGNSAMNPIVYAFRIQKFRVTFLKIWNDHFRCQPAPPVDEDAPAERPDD

sheep Cyclooxygenase-1 (Cox1), PTGS1 (gene 443551), sequence (P05979 whole entry, looked up): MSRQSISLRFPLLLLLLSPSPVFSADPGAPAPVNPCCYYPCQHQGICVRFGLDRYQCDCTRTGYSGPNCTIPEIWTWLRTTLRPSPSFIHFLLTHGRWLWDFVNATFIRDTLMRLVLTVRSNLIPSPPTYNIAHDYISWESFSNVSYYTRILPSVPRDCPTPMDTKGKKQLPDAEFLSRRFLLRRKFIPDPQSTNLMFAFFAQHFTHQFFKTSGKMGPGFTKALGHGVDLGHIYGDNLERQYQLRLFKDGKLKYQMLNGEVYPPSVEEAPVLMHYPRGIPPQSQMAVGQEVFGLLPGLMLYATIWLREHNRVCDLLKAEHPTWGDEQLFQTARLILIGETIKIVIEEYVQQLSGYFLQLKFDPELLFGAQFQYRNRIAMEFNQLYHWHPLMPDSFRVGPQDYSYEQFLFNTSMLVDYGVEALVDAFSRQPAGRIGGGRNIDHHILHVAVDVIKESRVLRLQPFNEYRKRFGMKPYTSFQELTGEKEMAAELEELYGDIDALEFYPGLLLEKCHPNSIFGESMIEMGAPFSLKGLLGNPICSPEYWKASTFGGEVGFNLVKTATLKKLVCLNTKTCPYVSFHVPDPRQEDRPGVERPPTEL
sheep Cyclooxygenase-2 (Cox2), PTGS2 (gene 443460), sequence (P79208 whole entry, looked up): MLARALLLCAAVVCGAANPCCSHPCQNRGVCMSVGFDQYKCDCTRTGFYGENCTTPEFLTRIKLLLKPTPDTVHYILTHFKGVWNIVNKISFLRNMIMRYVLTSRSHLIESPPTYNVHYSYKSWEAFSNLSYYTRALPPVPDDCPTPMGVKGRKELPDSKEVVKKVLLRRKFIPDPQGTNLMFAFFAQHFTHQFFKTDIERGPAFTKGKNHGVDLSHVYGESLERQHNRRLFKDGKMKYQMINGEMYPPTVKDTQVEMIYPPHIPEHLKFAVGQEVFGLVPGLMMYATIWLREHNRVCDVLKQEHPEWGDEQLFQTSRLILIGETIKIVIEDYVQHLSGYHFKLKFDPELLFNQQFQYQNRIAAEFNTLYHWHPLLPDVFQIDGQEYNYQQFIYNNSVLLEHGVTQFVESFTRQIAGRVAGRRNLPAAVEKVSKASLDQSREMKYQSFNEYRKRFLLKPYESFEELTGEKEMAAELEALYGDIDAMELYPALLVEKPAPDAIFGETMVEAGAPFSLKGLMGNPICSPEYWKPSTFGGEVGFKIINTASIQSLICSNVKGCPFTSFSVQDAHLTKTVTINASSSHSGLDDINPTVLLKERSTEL
human Vascular Endothelial Growth Factor Receptor 1 (VEGFR1), FLT1 (gene 2321), sequence (P17948 whole entry, looked up): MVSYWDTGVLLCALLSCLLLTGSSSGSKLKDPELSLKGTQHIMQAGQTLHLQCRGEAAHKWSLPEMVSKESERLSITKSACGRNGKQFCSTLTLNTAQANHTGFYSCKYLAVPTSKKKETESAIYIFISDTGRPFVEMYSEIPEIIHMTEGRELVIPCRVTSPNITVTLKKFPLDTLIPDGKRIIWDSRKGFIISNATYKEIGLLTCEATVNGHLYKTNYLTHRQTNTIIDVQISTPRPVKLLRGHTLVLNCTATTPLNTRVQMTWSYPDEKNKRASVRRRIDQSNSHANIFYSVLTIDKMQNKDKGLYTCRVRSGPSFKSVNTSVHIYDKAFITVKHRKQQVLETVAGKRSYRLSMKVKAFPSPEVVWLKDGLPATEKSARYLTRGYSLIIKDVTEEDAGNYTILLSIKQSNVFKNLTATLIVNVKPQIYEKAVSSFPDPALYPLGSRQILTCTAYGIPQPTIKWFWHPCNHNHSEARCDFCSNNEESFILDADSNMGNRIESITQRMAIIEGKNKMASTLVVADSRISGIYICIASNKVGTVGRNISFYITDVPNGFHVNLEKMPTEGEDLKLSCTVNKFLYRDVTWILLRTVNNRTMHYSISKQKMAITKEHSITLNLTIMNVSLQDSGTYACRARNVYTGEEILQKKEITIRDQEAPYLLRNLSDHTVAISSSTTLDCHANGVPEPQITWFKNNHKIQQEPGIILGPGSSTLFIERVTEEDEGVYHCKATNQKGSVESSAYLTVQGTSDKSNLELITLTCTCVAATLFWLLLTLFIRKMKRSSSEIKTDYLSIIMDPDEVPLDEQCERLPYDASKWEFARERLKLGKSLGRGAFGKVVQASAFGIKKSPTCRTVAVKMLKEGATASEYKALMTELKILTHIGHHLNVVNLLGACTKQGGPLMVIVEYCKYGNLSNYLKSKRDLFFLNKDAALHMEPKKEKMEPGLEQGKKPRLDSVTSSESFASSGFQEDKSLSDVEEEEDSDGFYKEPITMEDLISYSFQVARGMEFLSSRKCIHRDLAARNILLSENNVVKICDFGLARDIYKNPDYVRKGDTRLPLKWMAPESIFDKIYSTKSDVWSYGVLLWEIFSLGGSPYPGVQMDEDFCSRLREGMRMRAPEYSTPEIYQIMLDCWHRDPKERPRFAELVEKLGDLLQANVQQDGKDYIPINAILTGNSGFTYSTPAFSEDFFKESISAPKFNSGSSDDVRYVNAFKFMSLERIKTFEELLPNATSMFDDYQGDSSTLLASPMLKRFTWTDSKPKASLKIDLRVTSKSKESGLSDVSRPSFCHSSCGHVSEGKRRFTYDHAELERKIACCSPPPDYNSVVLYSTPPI

For the molecule `NC(=NCCCCCCN=C(N)/N=C(\N)Nc1ccc(Cl)cc1)/N=C(\N)Nc1ccc(Cl)cc1`, the AC50 in assay [1] is 27.6 µM (active).

Consider `CNNCc1ccc(C(=O)NC(C)C)cc1`, for which the half-maximal activity concentration (AC50) in [2] is 25 µM (active).

For `CCCCc1oc2ccccc2c1C(=O)c1cc(I)c(OCCN(CC)CC)c(I)c1`, the outcome in [3] and in assay [4] was inactive.

Consider `Cc1ccc(C(=O)c2ccccc2)cc1`, for which the AC50 in [2] is 15.5 µM (active).

As for `CC(=O)Nc1ccc(O)cc1`, the outcome in assay [1] and in [5] was inactive.

With `Cc1[nH]nc2c1N=C(c1ccccc1Cl)c1cc([N+](=O)[O-])ccc1N2`, the AC50 in assay [6] was 17.9 µM (active); in [1], 0.0098 µM (active); in assay [7], 0.00229 µM (active); in [4] it was 0.00463 µM (active).

As for `CN(Cc1cnc2nc(N)nc(N)c2n1)c1ccc(C(=O)N[C@@H](CCC(=O)O)C(=O)O)cc1`, the AC50 in assay [2] is 1.98 µM (active).

`CC1=NN(c2ccccc2)C(=O)C1`: the AC50 in assay [2] is 28.2 µM (active).

Turning to `CCCCC=O`, in assay [5], the molecule was called inactive.

Regarding `O=C(CCCN1CCC(O)(c2ccc(Cl)cc2)CC1)c1ccc(F)cc1`, the AC50 in assay [3] was 14.4 µM (active); in assay [8], 0.0124 µM (active).

As for `CCCCCCCCCCCCOS(=O)(=O)O`, the values for the AC50 in assay [6], in assay [7] and in [4] were 26 µM (active), 29.3 µM (active) and 16.9 µM (active), respectively. The outcome in [9] and in assay [10] was inactive.

For the molecule `O=C(c1ccccc1)c1ccccc1`, the outcome in [10] was inactive.

With `N=C(N)c1ccc(OCCCCCOc2ccc(C(=N)N)cc2)cc1`, the AC50 in assay [3] is 0.0332 µM (active); in [5], 7.19 µM (active); in assay [9], 6.42 µM (active). Also, in [8], the molecule was called inactive.

Turning to `CN(C)CCOC(c1ccccc1)c1ccccc1`, the concentration at half-maximal activity (AC50) was 8.46 µM (active) in assay [3] and 5.83 µM (active) in [8].

Take `CCCCCCCCCCCCCCCCCC[N+](C)(C)Cc1ccccc1`: the outcome in assay [1] and in assay [2] was inactive.

For `OCC(CO)(CBr)CBr`, in assay [5], the AC50 is 16.7 µM (active).

Turning to `CS(=O)(=O)c1ccc([C@@H](CC2CCCC2)C(=O)Nc2cnccn2)cc1Cl`, the AC50 in [5] is 25 µM (active).

Turning to `CCC(=O)O`, in assay [2], the AC50 was 0.00683 µM (active).
